A short description of assay [1]: NCI Yeast Anticancer Drug Screen. Data for the rad50 strain (AID 155).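 Also: 0% = growth of vehicle-only cultures of the same strain.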 The conditions noted are these: S. cerevisiae rad50 strain growth inhibition, active compounds read high. An outline of the steps:
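Inhibition values express reduced yeast growth in compound-treated cultures relative to vehicle-treated controls.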

Assay [2] is described as follows: NCI Yeast Anticancer Drug Screen. Data for the mec2-1 strain (AID 157). The conditions noted are these: S. cerevisiae mec2-1 strain, active compounds read high. An outline of the steps: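 Readout is yeast growth inhibition, normalised to vehicle-treated controls, in the mec2-1 strain exposed to compound.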
Assay [3] is described as follows: NCI Yeast Anticancer Drug Screen. Data for the sgs1 mgt1 strain (AID 161).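 Also: 0% = growth of cultures given vehicle only.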 The settings on record: S. cerevisiae sgs1 mgt1 strain, active compounds read high. An outline of the steps:
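Growth of a repair-deficient yeast mutant was monitored after compound treatment and expressed as inhibition relative to vehicle-treated cultures.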

A short description of assay [4]: NCI Yeast Anticancer Drug Screen. Data for the cln2 rad14 strain (AID 165).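 Also: 0% = growth equal to vehicle treated cultures.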 The settings on record: S. cerevisiae cln2 rad14 strain, active compounds read high. An outline of the steps: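 Relative to vehicle controls, growth inhibition of compound-treated cln2 rad14 yeast was recorded.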
Assay [5] in a line: NCI Yeast Anticancer Drug Screen. Data for the bub3 strain (AID 167). The settings on record: S. cerevisiae bub3 mutant strain, active compounds read high. An outline of the steps:
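Steps: expose the mutant yeast strain to compound; grow alongside vehicle-treated cultures; measure growth; express inhibition against the vehicle cultures.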

Assay [6] is described as follows: NCI Yeast Anticancer Drug Screen. Data for the mlh1 rad18 strain (AID 175). The settings on record: S. cerevisiae mlh1 rad18 strain growth inhibition, active compounds read high. An outline of the steps:
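Test agents were incubated with a yeast strain of defined genotype (DNA damage repair defect). Inhibition of growth was derived by comparison with vehicle-exposed cultures.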

[7] abbreviates: at 5.0 µM (retest, dose inferred, filed as 0.5).
Setting [8] is: at 50.0 µM (retest, dose inferred, filed as 5.0).

The panel holds about 79,000 compounds, 15% with a hit somewhere; the sample as a whole holds those more often. A number with no mark means an inactive call. Calls of active or inactive are those of the source. Rule as the data show it: active = growth inhibition above about 70%; inactive = the rest.

The source of these data is PubChem BioAssay (NCI).

For `CC(=O)N(C1=C(Cl)C(=O)c2ccccc2C1=O)c1ccc(F)cc1`, the growth inhibition in assay [1] (setting [7]) was 28%; in assay [1] (setting [8]), 99% (active); in assay [1] (at 50.0 µM), 98.8% (active); in assay [2] (setting [7]) it was 39%; in assay [2] (setting [8]) it was 98% (active); in assay [2] (at 50.0 µM), 99.3% (active). Further, the growth inhibition was 35% in assay [3] (setting [7]); 99% (active) in assay [3] (setting [8]); 99.4% (active) in assay [3] (at 50.0 µM); 13% in assay [4] (setting [7]); 98% (active) in assay [4] (setting [8]); 94.4% (active) in assay [4] (at 50.0 µM). The growth inhibition in assay [5] (setting [7]) was 57%; in assay [5] (setting [8]), 99% (active); in assay [5] (at 50.0 µM), 97.4% (active); in assay [6] (setting [7]) it was 39%; in assay [6] (setting [8]) it was 99% (active); in assay [6] (at 50.0 µM) it was 99.4% (active).

Regarding `COc1ccc(C2C3CCCC(C(c4ccc(OC)cc4)N2C)C32NC(=O)NC2=O)cc1` (configuration not stated), the growth inhibition was 63% in assay [1] (setting [7]); 98% (active) in assay [1] (setting [8]); 97.2% (active) in assay [1] (at 50.0 µM); 25% in assay [2] (setting [7]); 98% (active) in assay [2] (setting [8]); 98% (active) in assay [2] (at 50.0 µM). Besides, the growth inhibition in assay [3] (setting [7]) was 23%; in assay [3] (setting [8]), 98% (active); in assay [3] (at 50.0 µM), 97.8% (active); in assay [4] (setting [7]), 2%; in assay [4] (setting [8]), 97% (active); in assay [4] (at 50.0 µM), 97.2% (active). Besides, the growth inhibition in assay [5] (setting [7]) was 3%; in assay [5] (setting [8]), 97% (active); in assay [5] (at 50.0 µM) it was 97.8% (active); in assay [6] (setting [7]), 29%; in assay [6] (setting [8]) it was 95% (active); in assay [6] (at 50.0 µM) it was 97.6% (active).

In the case of `O=[N+]([O-])c1ccc(C(Nc2ccccc2)c2ccc3cccnc3c2O)cc1` (configuration not stated), the growth inhibition was -5% in assay [1] (setting [7]); 83% (active) in assay [1] (setting [8]); 71.9% (active) in assay [1] (at 50.0 µM); -1% in assay [2] (setting [7]); 82% (active) in assay [2] (setting [8]); 80% (active) in assay [2] (at 50.0 µM). Further, the growth inhibition was -10% in assay [3] (setting [7]); 85% (active) in assay [3] (setting [8]); 76% (active) in assay [3] (at 50.0 µM); -37% in assay [4] (setting [7]); 79% (active) in assay [4] (setting [8]); 81.3% (active) in assay [4] (at 50.0 µM). Also, the growth inhibition in assay [5] (setting [7]) was -11%; in assay [5] (setting [8]), 85% (active); in assay [5] (at 50.0 µM), 58.6%; in assay [6] (setting [7]), 4%; in assay [6] (setting [8]) it was 85% (active); in assay [6] (at 50.0 µM) it was 82.2% (active).

Regarding `Oc1ccc(C2Oc3ccccc3C=C2c2ccccc2)cc1` (configuration not stated), the growth inhibition is 51% in assay [1] (setting [7]); 98% (active) in assay [1] (setting [8]); -10.4% in assay [1] (at 50.0 µM); 58% in assay [2] (setting [7]); 99% (active) in assay [2] (setting [8]); -25.8% in assay [2] (at 50.0 µM). In addition, the growth inhibition in assay [3] (setting [7]) was 61%; in assay [3] (setting [8]), 99% (active); in assay [3] (at 50.0 µM) it was -5.2%; in assay [4] (setting [7]) it was 15%; in assay [4] (setting [8]) it was 99% (active); in assay [4] (at 50.0 µM), -14.8%. The growth inhibition was 13% in assay [5] (setting [7]); 99% (active) in assay [5] (setting [8]); -1.25% in assay [5] (at 50.0 µM); 81% (active) in assay [6] (setting [7]); 98% (active) in assay [6] (setting [8]); -7.45% in assay [6] (at 50.0 µM).

In the case of `OC1CC2OC2C1O` (configuration not stated), the growth inhibition in assay [1] (setting [7]) is -2%; in assay [1] (setting [8]) it was 3%; in assay [1] (at 50.0 µM) it was -6.25%; in assay [2] (setting [7]), -5%; in assay [2] (setting [8]), 3%; in assay [2] (at 50.0 µM), 3.75%. Besides, the growth inhibition in assay [3] (setting [7]) is -2%; in assay [3] (setting [8]) it was 1%; in assay [3] (at 50.0 µM), -4.95%; in assay [4] (setting [7]), -1%; in assay [4] (setting [8]), -1%; in assay [4] (at 50.0 µM), 69.6%. Also, the growth inhibition in assay [5] (setting [7]) was 2%; in assay [5] (setting [8]), 7%; in assay [5] (at 50.0 µM) it was 18.6%; in assay [6] (setting [7]) it was -1%; in assay [6] (setting [8]), 2%; in assay [6] (at 50.0 µM), -11.4%.

With `c1ccc(CN(CCCOc2ccccc2)Cc2ccccc2)cc1`, the growth inhibition was 2% in assay [1] (setting [7]); 25% in assay [1] (setting [8]); 56.4% in assay [1] (at 50.0 µM); -4% in assay [2] (setting [7]); 53% in assay [2] (setting [8]); 29.9% in assay [2] (at 50.0 µM). The growth inhibition is 5% in assay [3] (setting [7]); 85% (active) in assay [3] (setting [8]); 76.5% (active) in assay [3] (at 50.0 µM); 3% in assay [4] (setting [7]); 15% in assay [4] (setting [8]); 72.3% (active) in assay [4] (at 50.0 µM). Also, the growth inhibition in assay [5] (setting [7]) was 15%; in assay [5] (setting [8]), 71% (active); in assay [5] (at 50.0 µM), 79.8% (active); in assay [6] (setting [7]), 25%; in assay [6] (setting [8]), 77% (active); in assay [6] (at 50.0 µM), 80.5% (active).

For `O=C1c2scc(-c3ccccc3)c2-n2cccc21`, the growth inhibition is -6% in assay [1] (setting [7]); 96% (active) in assay [1] (setting [8]); 78.5% (active) in assay [1] (at 50.0 µM); -10% in assay [2] (setting [7]); 95% (active) in assay [2] (setting [8]); 90.1% (active) in assay [2] (at 50.0 µM). In addition, the growth inhibition is 2% in assay [3] (setting [7]); 87% (active) in assay [3] (setting [8]); 82.5% (active) in assay [3] (at 50.0 µM); 10% in assay [4] (setting [7]); 81% (active) in assay [4] (setting [8]); 80.8% (active) in assay [4] (at 50.0 µM). The growth inhibition in assay [5] (setting [7]) is -16%; in assay [5] (setting [8]), 94% (active); in assay [5] (at 50.0 µM), 79% (active); in assay [6] (setting [7]) it was -16%; in assay [6] (setting [8]), 94% (active); in assay [6] (at 50.0 µM), 88.2% (active).

Regarding `CC1(CO)CCCC2(C)C1CCC1CC3C=CC12C1C(=O)OC(=O)C31` (configuration not stated), the growth inhibition is 41% in assay [1] (setting [7]); 79% (active) in assay [1] (setting [8]); 84.1% (active) in assay [1] (at 50.0 µM); 25% in assay [2] (setting [7]); 77% (active) in assay [2] (setting [8]); 61.2% in assay [2] (at 50.0 µM). For the same compound, the growth inhibition is 12% in assay [3] (setting [7]); 86% (active) in assay [3] (setting [8]); 24.6% in assay [3] (at 50.0 µM); 30% in assay [4] (setting [7]); 82% (active) in assay [4] (setting [8]); 27.8% in assay [4] (at 50.0 µM). Further, the growth inhibition in assay [5] (setting [7]) was 23%; in assay [5] (setting [8]), 89% (active); in assay [5] (at 50.0 µM) it was 62.2%; in assay [6] (setting [7]) it was 36%; in assay [6] (setting [8]), 88% (active); in assay [6] (at 50.0 µM) it was 79.5% (active).

In the case of `O=C1/C(=C\c2ccc(Cl)cc2)SC2SC=C(c3ccc([N+](=O)[O-])cc3)N12` (configuration not stated), the growth inhibition was 0% in assay [1] (setting [7]); 86% (active) in assay [1] (setting [8]); 98.3% (active) in assay [1] (at 50.0 µM); 2% in assay [2] (setting [7]); 94% (active) in assay [2] (setting [8]); 98.9% (active) in assay [2] (at 50.0 µM). The growth inhibition in assay [3] (setting [7]) was -4%; in assay [3] (setting [8]) it was 92% (active); in assay [3] (at 50.0 µM), 99.2% (active); in assay [4] (setting [7]), -20%; in assay [4] (setting [8]), 86% (active); in assay [4] (at 50.0 µM), 98% (active). The growth inhibition in assay [5] (setting [7]) was -7%; in assay [5] (setting [8]), 86% (active); in assay [5] (at 50.0 µM), 86.8% (active); in assay [6] (setting [7]), 5%; in assay [6] (setting [8]), 92% (active); in assay [6] (at 50.0 µM), 98.6% (active).
